High-throughput results as filed in PubChem BioAssay.
PG9 Ab binder = PG9 antibody binding by small molecule; 360,000 tested, 0.43% active; TR-FRET gp120-PG9 antibody binding; AID 624416; inhibition, % at 6.7 µM; in the data active means inhibition above about 8.5%
rCAG binder = binds r(CAG) RNA repeats. inhibition, % at 3 µM. 370,000 tested, 1.3% active. r(CAG) RNA repeat, TO-PRO-1 dye displacement fluorescence;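 active means inhibition above the plate cutoff, the mean of all test compounds on that plate plus 3 SD, cut at about 35% in these data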;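 further: 0% = DMSO alone and 100% = 100 µM mitoxantrone as full dye displacement; higher means more dye released from RNA so lower well fluorescence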
HGIII-sPLA2 inh = Blocks human group III sPLA2 activity | QFRET BODIPY PC-A2 liposome hydrolysis, fluorescence | inhibition, % at 12.2 µM | 370,000 tested, 0.56% active | Q9NZ20;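 active means inhibition above mean plus 3 SD of compounds lying within the high and low control bounds, cut at about 19% in these data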;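 further: 0% = median of test compound wells and 100% = no enzyme DMSO wells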
Target sequence (Q9NZ20 whole entry, looked up): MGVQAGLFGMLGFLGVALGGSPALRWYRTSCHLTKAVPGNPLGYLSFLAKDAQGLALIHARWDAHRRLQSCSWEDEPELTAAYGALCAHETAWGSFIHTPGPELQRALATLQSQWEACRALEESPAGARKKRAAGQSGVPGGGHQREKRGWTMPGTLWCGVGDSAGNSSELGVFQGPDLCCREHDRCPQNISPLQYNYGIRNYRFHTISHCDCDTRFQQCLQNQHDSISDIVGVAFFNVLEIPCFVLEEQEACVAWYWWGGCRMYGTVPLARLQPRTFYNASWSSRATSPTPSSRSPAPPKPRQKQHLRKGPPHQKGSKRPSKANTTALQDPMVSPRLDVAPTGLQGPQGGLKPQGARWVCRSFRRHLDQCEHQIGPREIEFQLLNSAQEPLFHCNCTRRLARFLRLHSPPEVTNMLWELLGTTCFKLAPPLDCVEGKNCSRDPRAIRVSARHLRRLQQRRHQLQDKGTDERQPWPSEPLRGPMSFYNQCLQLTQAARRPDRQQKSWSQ
MsrA inhibitor = bovine MsrA inhibition | purified bovine MsrA, absorbance read-out | inhibition, % at 15.5 µM | 360,000 tested, 0.75% active | AID 651718; in the data active means inhibition above about 4.5%;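 further: 0% = vehicle wells with enzyme and 100% = reference inhibitor wells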
bovine MsrA act = activators of bovine methionine sulfoxide reductase A | 360,000 tested, 0.3% active | purified bovine MsrA, absorbance read-out | activation, % at 10.6 µM; in the data active means activation above about 7.5%;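 further: 0% = vehicle and 100% = reference activator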
hGIII sPLA2 conf = human GIII-sPLA2 inhibition, confirmation; inhibition, % at 12.2 µM; recombinant hGIII-sPLA2, BODIPY PC-A2 QFRET fluorescence; 2,000 tested, 34% active; shares compounds with HGIII-sPLA2 inh;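 active means mean inhibition across triplicates above the hit cutoff set in the earlier primary screen, cut at about 19% in these data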;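 further: 0% = enzyme with DMSO and 100% = DMSO wells lacking enzyme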
BODIPY interf = optically interferes with 535nm fluorescence in sPLA2 counter-screen; 2,000 tested, 8.5% active; inhibition, % at 12.2 µM; shares compounds with HGIII-sPLA2 inh; AID 743282; BODIPY FL product fluorescence interference, QFRET;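 active means average inhibition above the solvent-only control mean plus 3 SD, cut at about 6% in these data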;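 further: 0% = DMSO with substrate plus product and 100% = DMSO with substrate alone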
BODIPY interf DR = counter-screen for HGIII-sPLA2 inhibitors: 535nm fluorescence interference, dose response. shares compounds with HGIII-sPLA2 inh. BODIPY FL product fluorescence interference, cell-free. IC50, µM. 240 tested, under 10 active;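 active means IC50 at or below 10 µM; inactive means IC50 above 10 µM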
* hit, by the source's call; · = not tested or not shown. The list is not random: actives were taken first. Their share in the collection is about 3.2%.

SMILES | PG9 Ab binder | rCAG binder | HGIII-sPLA2 inh | MsrA inhibitor | bovine MsrA act | hGIII sPLA2 conf | BODIPY interf | others
NC(=O)c1ccc(-c2ccc(N3C(c4ccsc4)=Cc4ccc(F)cc4C3CC(=O)c3ccco3)cc2)cc1 (stereo not given) | 0 | 16 | 26* | 3 | -12 | 14 | 4
O=C(Nc1nnc(SCC(=O)N2CCCc3ccccc32)s1)c1ccc2ccccc2c1 | 1 | 2 | 20* | 2 | -4 | -49 | -9
C=CCN(CC#Cc1ccccc1)Cc1ccc2c(c1)OCO2 | · | 1 | 2 | · | · | · | ·
COc1ccc(NC(=S)Nc2ccc3nccnc3c2)cc1 | -2 | -4 | 23* | 0 | -8 | 5 | -3
N#CCC[C@@H]1CC[C@]2(CCCN(Cc3ccccc3)C2)O1 | · | 3 | 0 | · | · | · | ·
Cc1cc(C(=O)COc2ccc3ccc(=O)oc3c2)c(C)n1Cc1cccs1 | 2 | 3 | 21* | 1 | -2 | 1 | -15
CCOC(=O)N1CCN(C(=O)C[C@@H]2C(=O)N3CCCC4=C3[C@@]2(C(=O)OCC)CCC4)CC1 | · | -2 | -1 | · | · | · | ·
O=[N+]([O-])c1ccc(O)c(N=Cc2sc3ccccc3c2O)c1 | -8 | 9 | 26* | 1 | -5 | 36* | 4 | BODIPY interf DR=>122
COC(=O)CSc1nnc(-c2ccc(NS(=O)(=O)c3ccc(C(C)(C)C)cc3)cc2)o1 | · | 33 | -43 | · | · | · | ·
O=C(O)c1cccc(NC(=S)NC(NC(=O)c2ccccc2[N+](=O)[O-])C(Cl)(Cl)Cl)c1 (stereo not given) | -2 | 20 | -8 | 0 | -5 | · | ·
[C-]#[N+][C@]12C(=O)[C@H](C=C(Cl)[C@@]1(C)C=C)C(C)(C)[C@H]1C(=O)N(C)c3cccc2c31 | · | 2 | 31* | · | · | 21* | -13
COC(=O)Cn1c2ccccc2c(=O)n1C(C)C | 0 | 1 | 20* | 1 | -11 | 1 | 1
Cc1ccccc1Nc1nc(N)nc(CCl)n1 | 0 | -3 | 20* | -1 | -3 | 3 | -8
CC(=O)N1CCc2c1cccc2S(=O)(=O)NC(CC(C)C)C(=O)Nc1ccc(Cl)c(Cl)c1 (stereo not given) | · | 5 | -28 | · | · | · | ·
COC(=O)[C@H]1C[C@@]2(N3CCCCC3)c3ccccc3N(C(=O)OC(C)(C)C)[C@H]2N1C(=O)OC(C)(C)C | · | -2 | 15 | · | · | · | ·
Cc1cc(C(=O)NNC(=S)NC(C)c2ccccc2)c2ccccc2n1 (stereo not given) | 1 | 31 | 24* | 1 | -1 | 29* | -7 | BODIPY interf DR=>122
CCC(=O)NC(=S)Nc1ccc(-c2nc3ccc(C)cc3s2)cc1 | -1 | -1 | 19* | 0 | -3 | 0 | -8
COc1ccc(C(=O)OCCN(C)C2CN(Cc3cn(Cc4cccc(F)c4)nn3)S(=O)(=O)C2)cc1OC (stereo not given) | · | 2 | 0 | · | · | · | ·
O=C(NN=Cc1c(O)ccc2ccccc12)c1ccc2c(c1)OCO2 | 2 | 8 | 37* | 1 | -8 | 8 | -6
Cc1ccc(/C=N/NC(=O)c2ccc3nc[nH]c3c2)o1 | -2 | 0 | 21* | 3 | -3 | 2 | -2
CCN(CC)C(=O)C12C(=O)Oc3ccccc3C1C2(C)C(=O)c1ccc(F)cc1 (stereo not given) | -1 | -5 | 20* | -1 | -1 | -2 | -8
COC(=O)C1=C(C)N(Cc2cccc(C(F)(F)F)c2)C(=NCC2CC2)NC1c1ccc(F)cc1 (stereo not given) | 0 | 8 | -4 | -1 | · | · | ·
CCCCN1CN2Cc3cc(OC)ccc3C2CS1(=O)=O (stereo not given) | · | 2 | 7 | · | · | · | ·
COc1ccc(NC(=S)NC(=O)/C=C/c2ccc(F)cc2)cc1 | 0 | -2 | -1 | -2 | -3 | · | ·
O=C(Nc1ccc2c(c1)Cc1ccccc1-2)NC1CCCCN(Cc2cccc(Cl)c2)C1=O (stereo not given) | · | 6 | 0 | · | · | · | ·
SMILES | PG9 Ab binder | rCAG binder | HGIII-sPLA2 inh | MsrA inhibitor | bovine MsrA act | hGIII sPLA2 conf | BODIPY interf | others
Cc1nnc(SCc2cccc([N+](=O)[O-])c2)s1 | 0 | 0 | 2 | -1 | -3 | · | ·
CN(CCOC(=O)c1cc2ccccc2o1)C1CN(Cc2cn(Cc3ccc([N+](=O)[O-])cc3)nn2)S(=O)(=O)C1 (stereo not given) | · | 2 | -8 | · | · | · | ·
N#CC1=C(S)N(c2ccccc2)C(c2ccco2)NC1=O (stereo not given) | 3 | 3 | 6 | 2 | -2 | · | ·
COc1cc(OC)cc(-c2nn[nH]n2)c1 | -1 | -1 | 20* | 0 | -5 | -2 | 0
COc1ccc(/C=N/NC(N)=S)cc1 | 2 | -1 | 21* | 2 | -8 | 2 | -9
CON(c1nc(Cl)nc(N(C)C)n1)S(=O)(=O)c1ccccc1Cl | 0 | 0 | 5 | 0 | 0 | · | ·
Cc1cccc(-n2cc(-c3ccccc3)[nH]c2=S)c1 | -1 | 4 | 20* | 1 | 4 | 31* | 3
C=CCNS(=O)(=O)c1ccc(OCC(=O)OC)cc1 | -1 | -2 | 24* | 1 | -8 | 1 | -2
Cc1cc(C(=O)OCC(=O)NC2CCCCC2C)c2ccccc2n1 (stereo not given) | 1 | 0 | 4 | 1 | -2 | · | ·
CCOc1ccc(-n2c(N)c(-c3nc4ccccc4[nH]3)sc2=S)cc1 | -2 | 11 | 20* | 1 | -3 | 33* | 2 | BODIPY interf DR=>122
Cc1ccc(Nc2n[nH]c(=S)s2)cc1 | -3 | 4 | 24* | 1 | 4 | 34* | 0 | BODIPY interf DR=>122
O=C(O)CC1(CC(=O)NCc2cc(F)cc3c2OCOC3)CCCCC1 | 0 | 2 | 20* | 0 | -3 | 0 | -2
C=CCN1[C@H](CC(C)C)COc2cc(N3CCCC3)ccc2S1(=O)=O | · | 3 | 6 | · | · | · | ·
CCOc1ccc(NC(=O)CSc2ccc(-c3ccccn3)nn2)cc1 | 0 | 0 | 19* | 0 | -2 | -5 | -22
CCCCCCCCN1C(=O)[C@@H](CC(=O)NCc2cccs2)C[C@@]2(C(=O)OC)C1=C[C@H](COCc1ccccc1)O[C@@H]2C | · | 5 | -6 | · | · | · | ·
COC(CNC(=O)c1ccc(N2CCC3(CC2)OCCO3)c([N+](=O)[O-])c1)OC | -1 | -2 | 23* | 1 | -1 | 3 | -9
CC[C@H](CCC(=O)N(c1ccccc1)c1ccccc1)C1CC1 | · | -4 | 1 | · | · | · | ·
CCCCCCCCN1CCS(=O)(=O)N(Cc2ccccc2)C(C(=O)OC)C1 (stereo not given) | · | -2 | -5 | · | · | · | ·
CC(C)C[C@@H]1COc2cc(Br)ccc2S(=O)(=O)N1Cc1cn(Cc2ccc(Br)cc2)nn1 | · | 1 | 1 | · | · | · | ·
Cc1ccc(-n2c(SCC(=O)Nc3ccc4c(c3)OCCO4)nnc2-c2ccccn2)cc1 | · | 2 | -3 | · | · | · | ·
Cc1nc2c(-c3ccc(F)cc3)cnn2c(N)c1-c1ccccc1 | -1 | 12 | 13 | 2 | -8 | · | ·
